# SW480 rerep = induces DNA re-replication in SW480 colon adenocarcinoma cells; 340,000 compounds, 1.8% hits; AID 624297; SW480 DNA re-replication, Hoechst DNA content imaging, 48 h; Potency, µM (doses to about 46.1 µM), for the others: at the top dose re-replication activation, most hits filed as activators; also: % of control where 0% means no effect; nearly all actives have a fitted effect of over 55% in size
#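 Compounds, transferred as 23 nL by pin tool, were incubated with cells for 48 hr; DNA content per nucleus was then quantified by Hoechst staining and fluorescence plate imaging.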
# MCF10A rerep = induces DNA re-replication in MCF 10a normal breast cells; MCF 10A DNA re-replication, Hoechst nuclear intensity, 48 h; Potency, µM (titrated, usually from 46.1 µM), without a hit: top-dose activity, positive = re-replication, usual class: activators; 350,000 compounds, 2.9% hits; also: % of control where 0% means no effect; nearly all actives have a fitted effect of over 50% in size
# KB-3-1 tox = KB-3-1 parental cell cytotoxicity | AID 1347075 | Potency, µM (doses to about 46.1 µM), actives largely listed as cytotoxic | 400,000 compounds, 1.4% hits | KB-3-1 viability, CellTiter-Glo ATP luminescence, 72 h; also: % is scaled to controls: 0 for no effect and ±100 for the full control effect; nearly all actives have a fitted effect of over 60% in size
#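 Cells are dispensed, compounds pinned in, plates held at 37 °C for 72 h, then CellTiter-Glo is added and luminescence read after 10 minutes. Cell line: parental KB-3-1 in phenol-red-free DMEM, 10% FBS.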
# ELG1 DNA repair = ELG1-dependent DNA repair inhibition; Potency, µM (highest dose often 46.1 µM), for the others: at the top dose activity change, negative = inhibition, hits mostly inhibitors; HEK293T ELG1-luciferase reporter, luminescence, 16 h; DNA damage induced by 5-fluorouridine; 330,000 compounds, 2.3% hits; AID 504467; also: % is scaled to controls: 0 for no effect and ±100 for the full control effect; nearly all actives have a fitted effect of over 55% in size
#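 Cells (2,000 per well) received 5-fluorouridine plus test compound or DMSO and were incubated 16 hr at 37 °C, 5% CO2. Luciferase activity was read by luminescence 30 min after ONE-Glo addition; signal suppression marked inhibition of damage-induced ELG1 function.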
# KB-V1 MDR tox = KB-V1 MDR subline cytotoxicity; AID 1347076; Potency, µM (titrated, usually from 46.1 µM), actives largely listed as cytotoxic; 400,000 compounds, 3.4% hits; KB-V1 MDR cells viability, CellTiter-Glo, 72 h; also: % is scaled to controls: 0 for no effect and ±100 for the full control effect; nearly all actives have a fitted effect of over 60% in size
#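 Readout: CellTiter-Glo luminescence, 10 min after addition. Cells: KB-V1 MDR subline, 72 h at 37 degrees C with compound. Analysis: corrected, normalized data fitted to concentration-effect curves.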
# * marks the source's active call; other numbers are inactive results; i = inactive; u = inconclusive; x = no result given. Sampled rows, rich in hits. Any-hit rate of the full collection: about 8.1%. Calls follow the shape of the dose curve; as a rule, active = well fitted curve in the direction sought with a large enough effect; inconclusive = small, poorly fitted or top-dose-only effect, or another doubt; inactive = no such curve, though single readings can be large; an effect the other way counts as inactive or inconclusive. Potency is read from the fitted curve at half-maximal effect.
SMILES,SW480 rerep,MCF10A rerep,KB-3-1 tox,ELG1 DNA repair,KB-V1 MDR tox
CNC(=S)N(C)[C@H]1c2c(ccc3ccccc23)OC[C@H]1CO,-2%,-12%,i,23µM*,i
C/C(N)=C(/C#N)C(=O)CSc1nc2ccccc2c(=O)n1-c1ccc(C)c(Cl)c1,12%,24%,i,6.5µM*,u
Cc1cc(N2CCOCC2)nc2ccc(NC(=O)CCC(=O)N3CCC(C)CC3)cc12,-5%,0%,i,u,i
CCCN(CCC)CC(O)Cn1cc(/C=C/C(=O)c2cccs2)c2ccccc21 (stereo unspecified),16µM*,u,u,3%,u
CCc1ccccc1NC(=O)Nc1cnccn1,-43%,14%,i,0%,i
NS(=O)(=O)c1ccc(CNS(=O)(=O)Cc2ccc(Cl)cc2)cc1,-11%,6%,i,-5%,u
COc1ccccc1NC(=O)CSC1=Nc2ccccc2C2=NC(CC(=O)NCCc3ccccc3)C(=O)N12 (stereo unspecified),x,x,i,x,i
CC(C)(C)C1CCC(C(=O)Nc2ccc(N3CCOCC3)cc2N2CCOCC2)CC1 (stereo unspecified),-4%,0%,i,15µM*,i
CCOc1ccc(-c2nc(C#N)c(N3CCCCCC3)o2)cc1,-11%,1%,i,-29%,i
Cc1ccccc1NC(=O)C1Cc2ccccc2C(=O)O1 (stereo unspecified),-1%,2%,i,u,i
CCNC(=O)CSc1nnc(-c2cccc(S(=O)(=O)N(CC)CC)c2)n1CCc1ccccc1,-3%,1%,i,u,i
CCC(C)(C)NC(=O)C(c1ccc(OC)cc1)N(Cc1cccs1)C(=O)CCC(=O)Nc1cc(C)on1 (stereo unspecified),-3%,u,i,18µM*,i
CSCCC(NC(=O)c1cc(S(=O)(=O)N2CCOCC2)ccc1F)c1nc2ccccc2[nH]1 (stereo unspecified),-2%,0%,i,1%,i
CCOC(=O)N1CCC(NC(=O)c2cc(S(=O)(=O)N3CCC4(CC3)OCCO4)ccc2F)CC1,1%,12%,i,u,23µM*
CCOc1cc(-c2cc(-c3ccc(N)cc3)nc(N)c2C#N)ccc1O,u,12µM*,u,u,u
CCCN(CCC)CC(O)Cn1cc(/C=C/C(=O)c2ccccc2)c2ccccc21 (stereo unspecified),u,5.2µM*,u,-2%,i
COc1ccc(C(=O)NC(c2ccc(Cl)cc2)c2cc(Cl)c3cccnc3c2O)cc1 (stereo unspecified),x,x,i,x,u
CN(C)c1ccc(/C=C/c2nccc3ccccc23)cc1,x,x,i,x,i
CCOC(=O)COc1ccc(S(=O)(=O)NCc2ccncc2)cc1,4%,2%,u,-4%,i
Cn1cccc1C(=O)NNC(=O)COc1ccccc1Cl,-6%,1%,i,u,u
CCCCC(=O)Nc1ccc(C(=O)NNC(=O)c2ccco2)cc1,-13%,-2%,i,29%,i
CC1(c2nnc(-c3cccc(Cl)c3)o2)CC(c2ccc(Cl)cc2)=NO1 (stereo unspecified),-5%,-5%,i,x,i
COCc1cc(NCc2ccc(Cl)cc2)nc(C)n1,-24%,-1%,i,8%,i
C/C(=C\c1ccccc1F)C(=O)c1c(C)cc(C)[nH]c1=O,-1%,-39%,i,-14%,i
CCOc1ccc(C2=Nc3ccccc3C(c3ccc(N4CCOCC4)cc3)=NN2)cc1,21µM*,16µM*,16µM*,u,4.1µM*
COc1ccc(S(=O)(=O)N(C)CC(=O)N2CCN(C)CC2)cc1C,2%,6%,i,6%,i
Cc1cc(C(=O)Nc2ccc(F)cc2C)n(-c2ccccc2)n1,-2%,-3%,i,6%,i
Cc1ccccc1CSCCNC(=O)CN(c1ccccc1)S(=O)(=O)N(C)C,x,x,u,x,16µM*
CCC(=O)Nc1nc(C)c(-c2csc(Nc3cccc(C(=O)O)c3)n2)s1,1%,7%,i,22%,i
CCOC(=O)N1CCC(NS(=O)(=O)c2ccc(NC(C)=O)c(Cl)c2)CC1,u,u,u,7.3µM*,u
